Among the data in PMC12820563, “FoxP3 forms a head-to-head dimer in vivo and stabilizes its multimerization on adjacent microsatellites” are binding signal values, retold here.

Whole data set: some 16,000 sequences, median “rpm ratio (pull-down/input)” near 0.94, cut for the highest 2% near 1.7. The entries come from a sample that favours the highest values as a whole.

The test addresses T1, MBP-FoxP1dN (Mus musculus, UniProt P58462 326-579).
T1 sequence: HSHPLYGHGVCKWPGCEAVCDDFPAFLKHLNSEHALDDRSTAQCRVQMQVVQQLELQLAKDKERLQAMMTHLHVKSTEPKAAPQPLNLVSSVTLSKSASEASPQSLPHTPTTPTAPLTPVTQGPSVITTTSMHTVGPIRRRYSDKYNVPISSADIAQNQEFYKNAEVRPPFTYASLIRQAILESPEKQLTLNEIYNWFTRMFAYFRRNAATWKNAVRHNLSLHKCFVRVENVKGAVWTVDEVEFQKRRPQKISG
The experiment in a line: PD-seq (MBP pull-down with sequencing); 20 mM Tris-HCl pH 7.5, 100 mM NaCl, 1.5 mM MgCl2, 0.4 uM protein, 0.1 uM dsDNA library, 30 min, room temperature, amylose pull-down; high values mean tight binding. The following applies: protein: recombinant; tags: His6-MBP; chain copies: 2; dsDNA, one strand shown. In a few lines: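 Amylose resin was used to capture complexes formed during 30 min at room temperature in Tris pH 7.5 buffer with NaCl and MgCl2 between 0.4 µM His6-MBP-tagged mouse FoxP3 or FoxP1 fragment lacking the N-terminus, expressed in E. coli, and 0.1 µM Klenow-filled double-stranded degenerate DNA library. After three washes, the DNA was released with proteinase K, barcoded by PCR and sequenced on Illumina. Binding is pooled-replicate reads-per-million enrichment, pull-down over input.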
Turning to “GATGATTGTTCTCCCAGCTGATGAATTATTCTGGTCGAGTAAACAAATTTTCCTAATCTTTCTGTTCAAGCGCCATCTAC”, the binding signal is 1.04 RPM ratio (pull-down/input).
Consider “GATGATTGTTCTCCCAGCTGATGAATTTAGTGTTTCGAGTAAACAAATTTTCCTAATCTTTCTGTTCAAGCGCCATCTAC”, for which the binding signal was 1.15 RPM ratio (pull-down/input).
For “GATGATTGTTCTCCCAGCTGATGAATTATGTCTGTCGAGTAAACAAATTTTCCTAATCTTTCTGTTCAAGCGCCATCTAC”, the binding signal was 0.913 RPM ratio (pull-down/input).
As for “GATGATTGTTCTCCCAGCTGATGAATTTCTCTAGTCGAGTAAACAAATTTTCCTAATCTTTCTGTTCAAGCGCCATCTAC”, the binding signal was 0.844 RPM ratio (pull-down/input).
“GATGATTGTTCTCCCAGCTGATGAATTATGAGATTCGAGTAAACAAATTTTCCTAATCTTTCTGTTCAAGCGCCATCTAC”: the binding signal is 0.995 RPM ratio (pull-down/input).
Regarding “GATGATTGTTCTCCCAGCTGATGAATTATTTGACTCGAGTAAACAAATTTTCCTAATCTTTCTGTTCAAGCGCCATCTAC”, the binding signal is 1.07 RPM ratio (pull-down/input).
As for “GATGATTGTTCTCCCAGCTGATGAATTGGTGTTGTCGAGTAAACAAATTTTCCTAATCTTTCTGTTCAAGCGCCATCTAC”, the binding signal is 2.78 RPM ratio (pull-down/input).
Consider “GATGATTGTTCTCCCAGCTGATGAATTGATCTGATCGAGTAAACAAATTTTCCTAATCTTTCTGTTCAAGCGCCATCTAC”, for which the binding signal was 0.968 RPM ratio (pull-down/input).
With “GATGATTGTTCTCCCAGCTGATGAATTATTGTTGTCGAGTAAACAAATTTTCCTAATCTTTCTGTTCAAGCGCCATCTAC” the figure was 3.22 RPM ratio (pull-down/input); with “GATGATTGTTCTCCCAGCTGATGAATTCGACCGATCGAGTAAACAAATTTTCCTAATCTTTCTGTTCAAGCGCCATCTAC”, 0.823 RPM ratio (pull-down/input); with “GATGATTGTTCTCCCAGCTGATGAATTCGTTATTTCGAGTAAACAAATTTTCCTAATCTTTCTGTTCAAGCGCCATCTAC”, 1.14 RPM ratio (pull-down/input).
With “GATGATTGTTCTCCCAGCTGATGAATTCCAGGCTTCGAGTAAACAAATTTTCCTAATCTTTCTGTTCAAGCGCCATCTAC” the figure was 0.758 RPM ratio (pull-down/input).
The value for “GATGATTGTTCTCCCAGCTGATGAATTGATTACATCGAGTAAACAAATTTTCCTAATCTTTCTGTTCAAGCGCCATCTAC” was 1.58 RPM ratio (pull-down/input).
In the case of “GATGATTGTTCTCCCAGCTGATGAATTTCAGGTATCGAGTAAACAAATTTTCCTAATCTTTCTGTTCAAGCGCCATCTAC”, the binding signal is 0.919 RPM ratio (pull-down/input).
Turning to “GATGATTGTTCTCCCAGCTGATGAATTACACTCGTCGAGTAAACAAATTTTCCTAATCTTTCTGTTCAAGCGCCATCTAC”, the binding signal was 1.15 RPM ratio (pull-down/input).
As to “GATGATTGTTCTCCCAGCTGATGAATTGCAATGTTCGAGTAAACAAATTTTCCTAATCTTTCTGTTCAAGCGCCATCTAC”, the binding signal was 1.42 RPM ratio (pull-down/input).
Turning to “GATGATTGTTCTCCCAGCTGATGAATTGTTCCGATCGAGTAAACAAATTTTCCTAATCTTTCTGTTCAAGCGCCATCTAC”, the binding signal was 1.04 RPM ratio (pull-down/input).
“GATGATTGTTCTCCCAGCTGATGAATTTGTTTTGTCGAGTAAACAAATTTTCCTAATCTTTCTGTTCAAGCGCCATCTAC”: the binding signal is 2.33 RPM ratio (pull-down/input).
The value for “GATGATTGTTCTCCCAGCTGATGAATTGCAAACATCGAGTAAACAAATTTTCCTAATCTTTCTGTTCAAGCGCCATCTAC” was 2.29 RPM ratio (pull-down/input); that for “GATGATTGTTCTCCCAGCTGATGAATTGCGGCAGTCGAGTAAACAAATTTTCCTAATCTTTCTGTTCAAGCGCCATCTAC” was 0.919 RPM ratio (pull-down/input); that for “GATGATTGTTCTCCCAGCTGATGAATTGAGTATATCGAGTAAACAAATTTTCCTAATCTTTCTGTTCAAGCGCCATCTAC” was 1.1 RPM ratio (pull-down/input).
Regarding “GATGATTGTTCTCCCAGCTGATGAATTAAAGGTCTCGAGTAAACAAATTTTCCTAATCTTTCTGTTCAAGCGCCATCTAC”, the binding signal was 0.774 RPM ratio (pull-down/input).
As to “GATGATTGTTCTCCCAGCTGATGAATTGAATGGTTCGAGTAAACAAATTTTCCTAATCTTTCTGTTCAAGCGCCATCTAC”, the binding signal was 0.852 RPM ratio (pull-down/input).
With “GATGATTGTTCTCCCAGCTGATGAATTTTTTGCGTCGAGTAAACAAATTTTCCTAATCTTTCTGTTCAAGCGCCATCTAC” the figure was 1.1 RPM ratio (pull-down/input); with “GATGATTGTTCTCCCAGCTGATGAATTCATCGTGTCGAGTAAACAAATTTTCCTAATCTTTCTGTTCAAGCGCCATCTAC”, 0.891 RPM ratio (pull-down/input); with “GATGATTGTTCTCCCAGCTGATGAATTATAACCCTCGAGTAAACAAATTTTCCTAATCTTTCTGTTCAAGCGCCATCTAC”, 0.997 RPM ratio (pull-down/input).
As for “GATGATTGTTCTCCCAGCTGATGAATTTGTGTACTCGAGTAAACAAATTTTCCTAATCTTTCTGTTCAAGCGCCATCTAC”, the binding signal is 2.09 RPM ratio (pull-down/input).
Turning to “GATGATTGTTCTCCCAGCTGATGAATTGTTGTCTTCGAGTAAACAAATTTTCCTAATCTTTCTGTTCAAGCGCCATCTAC”, the binding signal is 2.29 RPM ratio (pull-down/input).
Consider “GATGATTGTTCTCCCAGCTGATGAATTGACCGAGTCGAGTAAACAAATTTTCCTAATCTTTCTGTTCAAGCGCCATCTAC”, for which the binding signal is 0.835 RPM ratio (pull-down/input).
Turning to “GATGATTGTTCTCCCAGCTGATGAATTGTTGACTTCGAGTAAACAAATTTTCCTAATCTTTCTGTTCAAGCGCCATCTAC”, the binding signal was 2.11 RPM ratio (pull-down/input).
With “GATGATTGTTCTCCCAGCTGATGAATTCGTATTTTCGAGTAAACAAATTTTCCTAATCTTTCTGTTCAAGCGCCATCTAC” the figure was 1.67 RPM ratio (pull-down/input).
As to “GATGATTGTTCTCCCAGCTGATGAATTAACACATTCGAGTAAACAAATTTTCCTAATCTTTCTGTTCAAGCGCCATCTAC”, the binding signal was 1.18 RPM ratio (pull-down/input).
On to “GATGATTGTTCTCCCAGCTGATGAATTGTTCGTTTCGAGTAAACAAATTTTCCTAATCTTTCTGTTCAAGCGCCATCTAC”, for which the binding signal was 1.15 RPM ratio (pull-down/input).
